# Shown are actives, neighbours in structure and some others; about 19% of the full set was active somewhere.
# HT1080-NT tox = kills 2HG-producing HT-1080-NT fibrosarcoma cells | Potency, µM (titrated, usually from 46.1 µM), hits mostly cytotoxic | HT-1080-NT fibrosarcoma viability, CellTiter-Glo ATP luminescence, 48 h | 360,000 tested, 1.6% active;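 further: NT is the 2HG producing partner of a matched IDH1 knockdown line; nearly all actives have a fitted effect of over 55% in size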
#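 HT-1080-NT; 750 cells/well; 5% FBS RPMI; 48 h compound, 37 degrees C; CellTiter-Glo luminescence; curve fitting and curve-class assignment.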
# IL-1B inflam inh = blocks inflammasome-driven IL-1 beta release; THP-1 LPS/ATP IL-1B secretion, AlphaLISA, 16 h; hits give low values; 360,000 tested, 4.7% active; activity change, % at 57.5 µM; in the data active means activity change below about -50%; inconclusive means mostly about -30% to -49%
#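 THP-1 cells pretreated 1 hr with compounds (up to 57.5 uM final), then stimulated with LPS (250 ng/mL final) plus ATP (1.25 mM final); secreted IL-1B measured by AlphaLISA after 16 hr, decreased signal indicating inhibition.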
# DT40 TDP1 CPT = DT40-hTDP1 cell growth loss with CPT. Potency, µM (doses to about 46.2 µM), actives largely listed as inhibitors. AID 686979. chicken DT40 Tdp1-/-;hTDP1 cells + 20 nM CPT, ATP luminescence, 48 h. 420,000 tested, 12% active; further: nearly all actives have a fitted effect of over 55% in size
#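 Cell growth measured by CellTiter-Glo luminescence after a minimum 48 h, 37 C compound exposure with 20 nM CPT in Tdp1-knockout DT40 cells stably expressing hTDP1, seeded 400/well; qHTS titration format.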
# HT1080 IDH1KD tx = HT-1080 IDH1 knockdown cell toxicity (counter line); HT-1080 IDH1 knockdown viability, ATP luminescence, 48 h; 360,000 tested, 2% active; AID 686971; Potency, µM (titrated, usually from 46.1 µM), usual class: cytotoxic
#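 Using the IDH1-knockdown HT-1080 line run in the same batch and compound series as the NT line, viability after 48 h at 37 °C was determined by CellTiter-Glo luminescence and expressed as % activity.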
# DT40 TDP1 no CPT = qHTS for Inhibitors of human tyrosyl-DNA phosphodiesterase 1 (TDP1): qHTS in cells in absence of CPT. DT40 Tdp1-/- hTDP1 cells, no CPT, ATP luminescence, 48 h. Potency, µM (series often up to 46.2 µM), usual class: inhibitors. AID 686978, 2013. 420,000 tested, 15% active; further: nearly all actives have a fitted effect of over 55% in size
#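 Stably hTDP1-transfected Tdp1-null chicken DT40 cells were treated with library compounds minus camptothecin and grown for at least 48 hr at 37 °C, after which cellular ATP was quantified by luminescence.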
# Hits are given with their value; . = inactive; ? = inconclusive; / = not tested or not shown. Unless noted, the call rests on the fitted dose curve; in most records, active means well fitted curve in the direction sought with a large enough effect; inconclusive means small, poorly fitted or top-dose-only effect, or another doubt; inactive means no such curve, though single readings can be large; an effect the other way counts as inactive or inconclusive.
SMILES,HT1080-NT tox,IL-1B inflam inh,DT40 TDP1 CPT,HT1080 IDH1KD tx,DT40 TDP1 no CPT
Cc1ccccc1N=C1SCC(=O)N1Cc1ccccc1,.,.,.,.,.
CCOC(=O)c1cc(-c2ccccc2)n(CCC(=O)Nc2ccc(OC)c(Cl)c2)c1C,/,/,16µM,/,16µM
Cc1ccc(C)c(C(O)c2ncc(-c3ccc(Cl)cc3)[nH]2)c1 (centres undefined),?,.,?,?,?
Cc1cc(F)ccc1N1CCC(N2CCN(C(C)C)C(CCO)C2)CC1 (centres undefined),.,.,?,.,23µM
CCCC[C@@H]1Cc2[nH][nH]c(=O)c2[C@H](c2ccc(C(C)C)cc2)O1,.,-64.6,?,.,?
COc1ccc(C(=O)Nc2nc3ccc(OC)cc3s2)cc1,.,.,?,.,?
C/C=C(/C(=C/C)c1ccc(O)cc1)c1ccc(O)cc1,.,.,?,.,?
COc1ccc(C(=O)N2CCC3(CCCN(c4ccncc4)C3)CC2)cc1,/,/,?,/,18µM
Cc1cccc(C(=O)NCC(=O)OCC(=O)c2ccc(Cl)s2)c1,.,.,.,.,.
COc1cccc(-n2c(SCC(=O)NC3CC3)nc3ccccc3c2=O)c1,.,.,.,.,?
CCc1nc(SCC(=O)Nc2cccc(C(F)(F)F)c2)c2c(=O)n(C)c(=O)n(C)c2n1,.,.,?,.,9.2µM
O=C(N/N=C/C(Cl)=C/c1ccccc1)c1cnccn1,.,.,16µM,.,13µM
Cc1cc(C(=O)OCn2nnc3ccccc3c2=O)c(C)n1-c1ccccc1,.,.,?,.,18.4µM
O=C(Nc1nnc(CCN2CCOCC2)s1)C1CCCCC1,.,.,.,.,.
COC(=O)c1ccc(OCCN2C3=NCCN3c3ccccc32)cc1,.,?,?,?,?
COc1ccc(N(C)C(=O)CCC(=O)Nc2ccc3nc(N4CCOCC4)cc(C)c3c2)c(OC)c1,.,.,?,.,16µM
CCOc1ncccc1C(=O)NCc1ccc(OC)cc1,?,.,16µM,8.9µM,15µM
COc1ccc(C(=O)NCc2c(C)nn(Cc3ccccc3)c2C)cc1S(=O)(=O)N1CCOCC1,?,.,10µM,?,?
Fc1ccc(Cn2c(-c3cscn3)nc3ccccc32)c(Cl)c1,.,.,?,.,?
CCOc1cccc2sc(N3CCN(C(=O)C(C)(C)C)CC3)nc12,/,/,?,/,20.6µM
Cc1nn(C)cc1[C@@H]1C[C@H]2CN(Cc3cccc(Cl)c3)C(=O)[C@]23CCCN13,.,.,.,.,?
O=c1c(Br)c(N2CCCC2)cnn1-c1ccccc1,.,.,.,.,.
CC(C)(C)c1ccc(OCCNCc2ccccc2)cc1,?,-93.0,?,16.4µM,?
O=[N+]([O-])c1cccnc1N/N=C/c1ccccc1O,?,.,?,?,9.2µM
O=C(NNC(=O)c1cc(-c2ccc(Cl)cc2)nc2ccccc12)c1csc(N2CCOCC2)n1,.,.,.,.,?
SMILES,HT1080-NT tox,IL-1B inflam inh,DT40 TDP1 CPT,HT1080 IDH1KD tx,DT40 TDP1 no CPT
CCc1nc2ccc(C(=O)NCc3ccc4c(c3)OCO4)cn2c1N(C)Cc1cccs1,.,?,?,.,16µM
O=c1ccc(-c2ccccc2)nn1Cc1ccc(F)cc1Cl,.,?,?,?,?
Cc1ccc(OCCn2cc(/C=C3\C(=O)NN(c4ccccc4)C3=O)c3ccccc32)cc1,.,.,16µM,.,26µM
COc1ccc(Br)cc1CNC(=O)CSc1cc(=O)n(C)c2ccccc12,/,/,.,/,.
CCOC(=O)Cc1c(C)nc2c(-c3cccc(Br)c3)cnn2c1C,.,.,?,.,21µM
COc1ccc(-c2cc(C(=O)Nc3cccc(O)c3)no2)cc1,.,.,.,.,.
Cc1ccccc1-n1c(SCC(=O)NC2CC2)nc2ccccc2c1=O,.,.,?,.,16.4µM
Cc1ccc2[nH]c(=O)c(CN(Cc3ccc4c(c3)OCO4)Cc3nnnn3C3CCCC3)cc2c1,.,-55.8,?,.,?
O=C(Nc1ccccc1)Nc1ccc(O)c2ccccc12,.,.,1.6µM,.,12µM
O=C(CCCNC(=O)c1ccc(Cl)cc1)NCc1ccccc1F,.,.,.,.,.
CCS(=O)(=O)c1ccc2c(c1)N(S(=O)(=O)c1ccc(Cl)cc1)CC(C(=O)O)O2 (centres undefined),.,.,.,.,.
CCN(CC(=O)Nc1c(F)cccc1F)C(=O)CCc1nc2sc3c(c2c(=O)[nH]1)CCCC3,.,.,.,.,.
CCCCCCN1CCN(C2CN(Cc3ccc(C)cc3)S(=O)(=O)C2)CC1 (centres undefined),.,.,23µM,.,?
CCCN1C(C(=O)c2ccccc2)=C(OC(=O)COc2ccccc2)c2ccccc2S1(=O)=O,/,/,4.1µM,/,4.1µM
CN1CCN(c2ccc(CNC(=O)c3ccc(-c4ccnn4C)c4ccoc34)cc2)CC1,.,.,?,.,?
COc1ccc(C2c3c(n(C)c4ccccc34)C(=O)N2CC(=O)Nc2ccc(Cl)cc2)cc1 (centres undefined),/,/,18µM,/,?
COc1cc(C(=O)Nc2ccc(S(=O)(=O)N3CCCCC3C)cc2)cc(OC)c1OC (centres undefined),.,?,21µM,?,?
O=C(Nc1ccccc1Oc1cccnc1)C1CCCN(C/C=C/c2ccc(F)cc2)C1 (centres undefined),.,-59,?,.,?
Cc1cccc(Cn2c(CN3CCC(C(=O)NCCc4ccccc4)CC3)cc3ccccc32)c1,/,/,?,/,18.4µM
CCN(CC)c1ccc(NC(=O)CNCc2ccccc2Cl)c(C)c1,.,.,?,.,.
COc1ccc(NC(=O)C2=Cc3cccc(OC)c3OC2)cc1,.,.,.,.,?
Cc1cccc(C(=O)N=c2c(C#N)cc3c(=O)n4cccc(C)c4nc3n2Cc2ccco2)c1,.,.,21µM,.,?
NC(=O)N[C@@H](CCC(=O)O)C(=O)O,/,/,.,/,.
CC(=O)N(C)c1ccc(N2CCOCC2)c2c1C(=O)c1ccccc1C2=O,.,.,.,.,.
COc1ccccc1-c1sc2ccccc2c1-c1ccc(OCCN2CCOCC2)cc1,?,.,?,?,13µM
SMILES,HT1080-NT tox,IL-1B inflam inh,DT40 TDP1 CPT,HT1080 IDH1KD tx,DT40 TDP1 no CPT
CCOc1ccc(C(=O)c2cn(CC(=O)Nc3ccc(OC)cc3)c3cc4c(cc3c2=O)OCO4)cc1,/,/,?,/,.
O=C(O)c1ccccc1-c1ccccc1C(=O)NCc1ccccc1Cl,.,.,.,.,.
COCCCn1c(=NC(=O)c2ccccc2)c(C#N)cc2c(=O)n3cccc(C)c3nc21,.,.,.,.,?
O=C(NCCc1csc(-c2cccc(F)c2)n1)c1cccs1,/,/,?,/,16.4µM
O=C(Nc1cc2c(cc1C(=O)c1ccccc1Br)OCCO2)c1ccccc1,/,/,.,/,.
O=C(Cc1ccc(Cl)cc1)NCCc1csc2nc(-c3ccccc3F)nn12,/,/,.,/,.

# Source: PubChem (National Center for Advancing Translational Sciences (NCATS))
